This is an account of results in PubChem BioAssay (NCI).

Test systems include HCT-15 colon; HT29 colon; SNB-75 CNS; SNB-19 CNS; U251 CNS; PC-3 prostate; SK-MEL-5 melanoma; UACC-62 melanoma; LOX IMVI melanoma; SK-MEL-28 melanoma; EKVX NSCLC; SN12C renal; UO-31 renal; TK-10 renal; ACHN renal; CAKI-1 renal; A498 renal; CCRF-CEM leukemia; MOLT-4 leukemia.
Common to all, as to experiment: NCI-60 one-dose screen, 48 h (100 = growth as untreated, 0 = no growth, -100 = all killed)
Conditions in all cases: 10 µM unless noted

The panel holds about 83,000 compounds, 20% with a hit somewhere; the sample as a whole holds those more often.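 For each line, cells grew in 96-well plates with the test compound present at a single concentration for 48 hours.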 Unmarked numbers belong to inactive results. Active and inactive are the calls of the source. Rule for the calls: active = growth percent below 10; inactive = the rest.

On to `CNC(=O)c1c(C)oc2cc(Oc3ncnc4cc(OC)c(OC)cc34)ccc12`, for which the growth in the assay with HCT-15 colon was 109%; in the assay on HT29 colon it was 98.4%; in the assay on SNB-75 CNS, 58.2%; in the assay with SNB-19 CNS, 97.5%; in the assay with U251 CNS, 58.9%; in the assay with PC-3 prostate, 84.9%. The growth is 121% in the assay on SK-MEL-5 melanoma; 104% in the assay with UACC-62 melanoma; 96.5% in the assay with LOX IMVI melanoma; 119% in the assay with SK-MEL-28 melanoma; 113% in the assay with EKVX NSCLC; 107% with SN12C renal. Also, the growth in the assay with UO-31 renal was 66%; in the assay with TK-10 renal, 98.9%; with ACHN renal, 104%; with CAKI-1 renal, 82.2%; in the assay on A498 renal, 19.5%; in the assay with CCRF-CEM leukemia, 86.2%. In addition, the growth in the assay on MOLT-4 leukemia is 85.6%.

`COc1ccc(-c2ccc3ncc4c(c3c2)n(-c2ccc(N3CCNCC3)c(C(F)(F)F)c2)c(=O)n4C)cn1`: the growth was -78.6% (active) in the assay with HCT-15 colon; -78.2% (active) in the assay with HT29 colon; -95.1% (active) in the assay on SNB-75 CNS; -74.2% (active) in the assay on SNB-19 CNS; -85.5% (active) with U251 CNS; -84.1% (active) with PC-3 prostate. Moreover, the growth was -92.4% (active) in the assay with SK-MEL-5 melanoma; -74.7% (active) in the assay on UACC-62 melanoma; -82% (active) with LOX IMVI melanoma; -76.6% (active) with SK-MEL-28 melanoma; -77.1% (active) with EKVX NSCLC; -80.7% (active) in the assay on SN12C renal. The growth is -90.9% (active) in the assay on UO-31 renal; -90.2% (active) in the assay on TK-10 renal; -97.5% (active) with ACHN renal; -94.8% (active) in the assay with CAKI-1 renal; -79.2% (active) in the assay on A498 renal; -47.1% (active) in the assay on CCRF-CEM leukemia. In the assay on MOLT-4 leukemia, the growth is -50.8% (active).

As for `NC1(C(=O)N[C@@H](CCO)c2ccc(Cl)cc2)CCN(c2ncnc3[nH]ccc23)CC1`, the growth was 58.1% in the assay on HCT-15 colon; 23.5% with HT29 colon; -46.8% (active) with SNB-75 CNS; 43.5% in the assay on SNB-19 CNS; 34.6% in the assay with U251 CNS; 49.8% in the assay with PC-3 prostate. For the same compound, the growth in the assay with SK-MEL-5 melanoma was 70.5%; in the assay on UACC-62 melanoma, -15.6% (active); in the assay on LOX IMVI melanoma it was 40.3%; with SK-MEL-28 melanoma it was 24.7%; in the assay with EKVX NSCLC, 61.9%; in the assay on SN12C renal it was 55.6%. Besides, the growth with UO-31 renal was 17.5%; in the assay with TK-10 renal it was 13.7%; with ACHN renal, 53.4%; with CAKI-1 renal, 34.4%; with A498 renal, -46.2% (active); in the assay on CCRF-CEM leukemia, 41.6%. Besides, the growth in the assay with MOLT-4 leukemia was 11.4%.

For the compound `O=C(COc1ccc(/C=C2\Cc3ccc(Cl)cc3C2=O)cc1)Nc1nccs1`, the growth with HCT-15 colon is 98.5%; with HT29 colon, 108%; in the assay on SNB-75 CNS it was 86.6%; with SNB-19 CNS it was 83.8%; in the assay on U251 CNS it was 108%; in the assay on PC-3 prostate, 96%. Besides, the growth in the assay on SK-MEL-5 melanoma is 99.3%; in the assay on UACC-62 melanoma, 95.3%; in the assay with LOX IMVI melanoma, 93%; in the assay with SK-MEL-28 melanoma, 122%; in the assay on EKVX NSCLC it was 110%; in the assay on SN12C renal, 95.7%. The growth in the assay with UO-31 renal was 28.7%; with TK-10 renal, 138%; in the assay with ACHN renal, 92.7%; in the assay with CAKI-1 renal, 90.1%; in the assay with A498 renal, 127%; with CCRF-CEM leukemia it was 59.5%. The growth in the assay on MOLT-4 leukemia is 51.7%.

As to `CC1=CC2c3oc(-c4ccccc4)c(C(=O)c4ccccc4)c3CNC2C=C1` (configuration not stated), the growth in the assay on HCT-15 colon is 97.2%; in the assay on HT29 colon, 84.2%; in the assay on SNB-75 CNS, 79.7%; with SNB-19 CNS it was 91.6%; in the assay with U251 CNS, 80.7%; with PC-3 prostate, 94%. The growth with SK-MEL-5 melanoma was 103%; in the assay with UACC-62 melanoma it was 87.9%; in the assay with LOX IMVI melanoma, 86.2%; in the assay with SK-MEL-28 melanoma, 111%; in the assay with EKVX NSCLC, 107%; in the assay on SN12C renal, 88.5%. Moreover, the growth with UO-31 renal is 72.2%; in the assay with TK-10 renal, 96%; in the assay with ACHN renal it was 87.4%; in the assay with CAKI-1 renal it was 94.8%; with A498 renal it was 100%; with CCRF-CEM leukemia, 76.1%. Besides, the growth with MOLT-4 leukemia is 101%.

With `CNC(=O)c1cc(Oc2ccc(NC(=O)Nc3cc(C(C)(C)C)nn3-c3ccc4ncccc4c3)c(F)c2)ccn1`, the growth with HCT-15 colon is -12.9% (active); in the assay on HT29 colon it was -45.3% (active); in the assay on SNB-75 CNS, -94% (active); in the assay on SNB-19 CNS it was 1.45% (active); in the assay on U251 CNS, -21.7% (active); in the assay with PC-3 prostate, -23.6% (active). In addition, the growth in the assay with SK-MEL-5 melanoma was -83.5% (active); in the assay with UACC-62 melanoma, -52% (active); in the assay with LOX IMVI melanoma, -72.9% (active); in the assay on SK-MEL-28 melanoma, -45.5% (active); in the assay on EKVX NSCLC, -16.9% (active); with SN12C renal it was -10.3% (active). Moreover, the growth is -21.4% (active) in the assay on UO-31 renal; -35.5% (active) in the assay with TK-10 renal; -20.6% (active) with ACHN renal; -24.9% (active) in the assay on CAKI-1 renal; -71.3% (active) in the assay on A498 renal; 8.17% (active) in the assay with CCRF-CEM leukemia. In addition, the growth in the assay with MOLT-4 leukemia is -1.34% (active).

Consider `COc1ccc(Br)cc1NC(=O)Nc1cccc2c1ccn2Cc1ccnc(N)c1`, for which the growth in the assay on HCT-15 colon was 1.92% (active); in the assay on HT29 colon, -40.6% (active); in the assay on SNB-75 CNS, 26.7%; with SNB-19 CNS it was 37.3%; in the assay with U251 CNS, 13.9%; in the assay with PC-3 prostate, 17.3%. In addition, the growth with SK-MEL-5 melanoma was 23.5%; with UACC-62 melanoma, 29%; in the assay on LOX IMVI melanoma, -68% (active); in the assay with SK-MEL-28 melanoma, 53.3%; with EKVX NSCLC, 31.3%; in the assay with SN12C renal, 40.9%. In addition, the growth in the assay with UO-31 renal is 9.39% (active); with TK-10 renal, 22.1%; with ACHN renal, 24.1%; in the assay with CAKI-1 renal, 15%; in the assay on A498 renal, -2.46% (active); in the assay on CCRF-CEM leukemia, 27.3%. The growth in the assay on MOLT-4 leukemia was 8.16% (active).

For `COC(=O)[C@@H](NC(=O)[C@@H](OC)[C@@H]1Cc2cc3cc(OC4CC(OC5CC(O)C(O)C(C)O5)C(O)C(C)O4)c(C)c(O)c3c(O)c2C(=O)[C@H]1OC1CC(OC2CC(OC3CC(C)(O)C(O)C(C)O3)C(O)C(C)O2)C(O)C(C)O1)C(C)C` (some centres not stated), the growth was 23.9% in the assay on HCT-15 colon; 6.32% (active) with HT29 colon; -24.3% (active) in the assay on SNB-75 CNS; 8.43% (active) with SNB-19 CNS; -28.1% (active) with U251 CNS; 18.8% in the assay with PC-3 prostate. Moreover, the growth with SK-MEL-5 melanoma is -74.3% (active); in the assay on UACC-62 melanoma it was -65.1% (active); in the assay with LOX IMVI melanoma it was -76.2% (active); in the assay with SK-MEL-28 melanoma, -1.86% (active); in the assay on EKVX NSCLC it was 25.3%; in the assay with SN12C renal it was 13.2%. In addition, the growth in the assay on UO-31 renal is 7.39% (active); in the assay on TK-10 renal it was 21.7%; with ACHN renal, 0.317% (active); in the assay with CAKI-1 renal it was 20%; in the assay with A498 renal, -83.2% (active); with CCRF-CEM leukemia it was 7.92% (active). The growth with MOLT-4 leukemia is 1.35% (active).
